Inconclusive results are not listed. Entries that show only a call come without a potency. Calls of active or inactive are those of the source. Calls come from the whole dose curve; as a rule, active = well fitted inhibition curve with a large enough effect; inconclusive = small, poorly fitted or top-dose-only effect; inactive = flat fitted curve, though single readings scatter.
Each compound was assayed against Phospholipid hydroperoxide glutathione peroxidase GPX4 (Homo sapiens) (UniProt P36969) (assay: Primary qHTS Assay for Inhibitors of Recombinant Selenoprotein Glutathione Peroxidase 4 (GPX4) (AID 1845192; note: nearly all actives have a fitted effect of over 65% in size)). Conditions: recombinant GPX4, GR-coupled NADPH fluorescence, 15 min; series mostly up to 27.8 µM.
Outline: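 NADPH consumption, followed by fluorescence at 340/450 nm between 0 and 15 min, reports GPX4 activity via coupled glutathione reductase (100 nM). Enzyme 200 nM was pre-exposed to compound 30 min; 0.5 mM cumene hydroperoxide and 1 mM GSH served as substrates.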

Chain of Phospholipid hydroperoxide glutathione peroxidase GPX4 (Homo sapiens) (P36969 whole entry, looked up): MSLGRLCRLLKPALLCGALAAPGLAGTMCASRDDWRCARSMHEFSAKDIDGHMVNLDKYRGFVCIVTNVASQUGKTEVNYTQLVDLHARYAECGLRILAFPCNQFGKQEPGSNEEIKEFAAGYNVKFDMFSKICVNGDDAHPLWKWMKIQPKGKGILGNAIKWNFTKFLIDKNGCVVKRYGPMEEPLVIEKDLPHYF

SMILES	Potency
CC(C)=CC1C[C@](C)(O)[C@@H]2[C@H]3CCC4[C@@]5(C)CC[C@H](O[C@@H]6OC[C@H](O)[C@H](O[C@@H]7O[C@H](CO[C@@H]8O[C@H](CO)[C@@H](O)[C@H](O)[C@H]8O)[C@@H](O)[C@H](O)[C@H]7O)[C@H]6O[C@@H]6O[C@@H](C)[C@H](O)[C@@H](O)[C@H]6O)C(C)(C)[C@@H]5CC[C@@]4(C)[C@@]34CO[C@@]2(C4)O1 (stereo partly specified)	inactive
CC(=O)c1[nH]cc(CCC(=O)O)c1CC(=O)O	inactive
CN1C(=O)N(c2cc(Cl)cc(Cl)c2)C(=O)[C@@]1(C)Cc1ccc(Br)cc1	inactive
CC(=O)OC1C(O)C(C)(O)C(/C=C/C(=O)O)C2(C)CCCC(C)(C)C12 (stereo unspecified)	inactive
CNc1nc(C)nc(N[C@H]2CCC[C@@H](C(=O)NCc3ccc(C#N)cc3C(F)(F)F)C2)n1	inactive
CC1=C2CC(=O)C(C)CC/C=C(\C)CC2(O)OC1=O (stereo unspecified)	inactive
CC(NC(=O)c1ccccc1N)C(=O)O (stereo unspecified)	inactive
C/C(=C\CCC(C)C1CC(O)C2(C)C3CCC4C(C)(C)C(OC5OCC(O)C(O)C5O)CCC45CC35CC(O)C12C)C(=O)O (stereo unspecified)	inactive
COc1c(C)c(OCC=C(C)C)cc2c1CNC2=O	inactive
CC(C)/C=C1/NC(=O)C(C(C)C)n2c1nc1c(O)cccc1c2=O (stereo unspecified)	inactive
N[C@@H](CCNCc1ccc(Cl)cc1)C(=O)N1CCCCC1	inactive
CC(=O)OC12CC(C)C(O)C1/C=C(/COC1OC(CO)C(O)C(O)C1O)CCC1C(/C=C(\C)C2=O)C1(C)C (stereo unspecified)	inactive
OC[C@@]1(O)CO[C@H](OC[C@H]2O[C@@H](OC(CCCCc3ccc(O)cc3)CCc3ccc(O)cc3)[C@H](O)[C@@H](O)[C@@H]2O)[C@@H]1O (stereo partly specified)	inactive
C/C(=C/CO)CC[C@H]1[C@]2(C)C[C@H](O)CC(C)(C)[C@H]2CC[C@]1(C)O	inactive
C=C1C2(C)CC3C4(C)OC(C5OC56C4=CC(=O)OC6(C)C)C3(C)C13C(=O)OC(C)C3(O)C2=O (stereo unspecified)	inactive
C=C(C)[C@@H]1CC[C@]2(C(=O)O)CC[C@]3(C)[C@H](CCC4[C@@]5(C)CCC(=O)C(C)(C)C5C(O)C[C@]43C)C12 (stereo partly specified)	inactive

SMILES	Potency
NC(=O)c1ccc(F)c2c1C[C@@H](N(C1CCC1)C1CCC1)CO2	inactive
CC1(C)C=Cc2c(ccc3c2[N+]([O-])=C2C3(O)CC34NC(=O)C5(CCCN5C3=O)CC4C2(C)C)O1 (stereo unspecified)	inactive
CC1(C(=O)O)CCCC2(C)C3CC4C5CC3(CCC12)CC45C (stereo unspecified)	inactive
C[C@@H]1O[C@@H](O[C@H]2[C@@H]3C=CO[C@@H](O[C@@H]4O[C@H](CO)[C@@H](O)[C@H](O)[C@H]4O)[C@@H]3[C@@]3(CO)O[C@@H]23)[C@H](O)[C@H](OC(=O)/C=C/c2ccc(O)c(O)c2)[C@H]1O	inactive
O=C(Cn1c2ccccc2c2nc3n(c(=O)c21)CCS3)N1CCCC1	inactive
CC12CC(c3ccoc3)OC(=O)C1CCC1(C)C2CCC(O)C1(C)O (stereo unspecified)	inactive
CC1CC(O)/C=C/C(O)/C=C\C(=O)O1 (stereo unspecified)	inactive
C[C@@H]1O[C@@H](O[C@H]2[C@H](O[C@H]3[C@H](O[C@H]4CC[C@@]5(C)C(CC[C@]6(C)C5CC=C5[C@@H]7CC(C)(C)C[C@@H](O)[C@]7(C)CC[C@]56C)[C@@]4(C)CO)O[C@H](C(=O)O)[C@@H](O)[C@@H]3O)O[C@H](CO)[C@H](O)[C@@H]2O)[C@H](O)[C@H](O)[C@H]1O (stereo partly specified)	inactive
C=C1C(=O)OC2CC(COC(=O)C(C)C)=C(C(C)CCCOC(C)=O)[C@@H](OC(C)=O)C12 (stereo partly specified)	inactive
COC(=O)/C=C/c1ccc(O[C@@H]2O[C@H](CO)[C@@H](O)[C@H](O)[C@H]2O)cc1	inactive
COc1cc2c(c(OC)c1O)C(c1ccc(O)cc1)C1C(=O)OC3C(COC(=O)C1=C2)OC(CO)(OC1OC(COC(=O)/C=C/c2ccc(OC4OC(C)C(O)C(O)C4O)cc2)C(O)C(O)C1O)C3O (stereo unspecified)	inactive
N#CN1CCC[C@@H](n2nc(-c3ccc(Oc4ccc(F)cc4F)cc3)c(C(N)=O)c2N)C1	inactive
OC[C@H]1O[C@@H](OCCc2ccccc2)[C@H](O)[C@@H](O)[C@@H]1O	inactive
O=C(O)CC/C=C\C[C@H]1CO[C@@H](c2ccccc2Cl)O[C@H]1c1ccccc1O	inactive
COc1cc(C(=O)OCC2=CCC3C(C(=O)O)=COC(O[C@@H]4O[C@H](CO)[C@@H](O)[C@H](O)[C@H]4O)C23)ccc1O (stereo partly specified)	inactive

Reference: PubChem BioAssay (NCATS)
